# Source: PubChem BioAssay (NCI)
# The panel holds about 79,000 compounds, 15% with a hit somewhere; the sample as a whole holds those more often. Values without a mark were called inactive. The source made the active and inactive calls. Cut-off read from the data, not from the text of the source: active = growth inhibition above about 70%; inactive = the rest.
# What was measured:
# [1] = NCI Yeast Anticancer Drug Screen. Data for the rad50 strain (AID 155);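 note: 0% = growth of vehicle-only cultures of the same strain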; conditions: S. cerevisiae rad50 strain growth inhibition; at 50.0 µM; stronger effect = higher value
# Procedure, shortened: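 Vehicle-treated cultures provide the reference for the growth inhibition reported for compound-exposed, repair-deficient yeast.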
# [2] = NCI Yeast Anticancer Drug Screen. Data for the mec2-1 strain (AID 157); conditions: S. cerevisiae mec2-1 strain, at 50.0 µM, stronger effect = higher value
# Procedure, shortened: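 Mutant yeast (mec2-1) grown with compound; growth inhibition relative to vehicle control reported.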
# [3] = NCI Yeast Anticancer Drug Screen. Data for the sgs1 mgt1 strain (AID 161);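 note: 0% = growth of cultures given vehicle only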; conditions: S. cerevisiae sgs1 mgt1 strain, at 50.0 µM, stronger effect = higher value
# Procedure, shortened: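 Growth of a repair-deficient yeast mutant was monitored after compound treatment and expressed as inhibition relative to vehicle-treated cultures.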
# [4] = NCI Yeast Anticancer Drug Screen. Data for the cln2 rad14 strain (AID 165);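 note: 0% = growth equal to vehicle treated cultures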; conditions: S. cerevisiae cln2 rad14 strain, at 50.0 µM, stronger effect = higher value
# Procedure, shortened: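 Readout is yeast growth inhibition versus vehicle-treated controls, using a strain with cln2 and rad14 alterations exposed to compound.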
# [5] = NCI Yeast Anticancer Drug Screen. Data for the bub3 strain (AID 167); conditions: S. cerevisiae bub3 mutant strain, at 50.0 µM, stronger effect = higher value
# Procedure, shortened: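 Mutant yeast screening strain plus compound; vehicle-treated cultures serve as the 0% inhibition reference.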
# [6] = NCI Yeast Anticancer Drug Screen. Data for the mlh1 rad18 strain (AID 175); conditions: S. cerevisiae mlh1 rad18 strain growth inhibition; at 50.0 µM; stronger effect = higher value
# Procedure, shortened: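 Genetically defined yeast (DNA repair-deficient) exposed to compounds; growth inhibition determined relative to vehicle.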
Structure (SMILES),growth inhibition [1],growth inhibition [2],growth inhibition [3],growth inhibition [4],growth inhibition [5],growth inhibition [6]
O=C1OC2c3ccccc3CC1C2CO (stereo unspecified),20.9%,4.7%,7.55%,9.25%,2%,-4.45%
O=S(=O)(Oc1ccc(-c2ccccc2)cc1Br)c1ccccc1,13%,-0.85%,5.55%,8.3%,1.8%,-5.6%
CCOC(=O)c1cccc(Cl)c1C(=O)O,-7.75%,-13.1%,0.25%,-29.5%,-4.05%,-7.75%
CCC(=O)OCc1ccc(Cl)cc1,23.9%,11.4%,7.9%,8.6%,12.4%,4.9%
NNC(=O)c1ccc(Cl)cc1Nc1ccccc1,24.9%,47%,59%,16.7%,-17.2%,89% (active)
CCCCCCC/C=C\C=O,7.2%,16.9%,7.95%,-1.25%,1%,3.7%
CC1CN=C(N(C(=O)Nc2ccc(F)c(Cl)c2)c2ccccc2)S1 (stereo unspecified),-1.55%,14.3%,-12.3%,25.4%,41.3%,-29.9%
Cc1cc(Br)c2c(c1N)C(=O)c1ccccc1C2=O,23.6%,35%,31.4%,-7.75%,7.1%,15.6%
CC(C)(C)OC(=O)NC1CCCCC1NC(=O)C(=O)NC1CCCCC1NC(=O)OC(C)(C)C (stereo unspecified),-17.1%,-18.7%,-14.8%,4.2%,-10.8%,-30.3%
Cc1nc(N)sc1C,12.7%,-26.9%,16.6%,7.7%,25.6%,26.2%
CC(=O)CCC(CC=O)C(C)C (stereo unspecified),3.35%,0%,7.6%,-4.9%,-3.65%,2.6%
COc1cc2c3c(c1)SC(C)C(=O)N3CCN2 (stereo unspecified),-7.85%,-19.9%,2.55%,10.2%,-3.5%,6.55%
C=CCC1=C(C)C(O)CC1=O (stereo unspecified),-21.9%,-13.7%,-0.75%,-15.7%,0.7%,-41.6%
CC1(C)CCC2(C)CCC3(C)C(=CCC4C5(C)CCC(O)C(C)(C)C5CCC43C)C2C1 (stereo unspecified),0.85%,6.3%,-10.2%,16.2%,4.25%,0.5%
O=c1oc2ccccc2c(O)c1C(c1ccc2c(c1)OCO2)N1CCOCC1 (stereo unspecified),23.2%,25.2%,8.5%,25.7%,1.8%,19.1%
CC(=O)OC1CCC2(C)C(CCC3C2C(=O)C(Br)C2(C)C(C(C)=O)CCC32)C1 (stereo unspecified),-1.2%,0.5%,7.95%,16.9%,13.3%,25.4%
Cc1cccc(Cc2ccccc2C(=O)c2ccccc2)c1C,5.75%,-6.75%,-5.5%,-19.2%,7.4%,-17.1%
O=c1c(F)cn2c(=O)n1CCCCCCCn1c(=O)c(F)cn(c1=O)CCCCCCC2,1.3%,-24.4%,1.65%,0.7%,-13.4%,1.55%
CC(C)CC(NC(=O)OC(C)(C)C)C(=O)NC(Cc1c[nH]c2ccccc12)C(=O)NN (stereo unspecified),37.8%,14.2%,29.4%,32.3%,0.75%,27.7%
CC(=O)C(C)c1nc(=S)[nH]c(=S)[nH]1 (stereo unspecified),11.4%,12.2%,22.4%,9.1%,-1.35%,4.85%
COc1cc(OC)cc(N(C)Cc2cnc3nc(N)nc(N)c3c2C)c1,0.75%,11.7%,15.6%,11.3%,12.3%,-3.45%

Structure (SMILES),growth inhibition [1],growth inhibition [2],growth inhibition [3],growth inhibition [4],growth inhibition [5],growth inhibition [6]
N#C/C(=C\NC(=S)Nc1ccccc1Cl)C(=O)c1ccc2ccccc2c1,-24.4%,-18%,0.7%,13.3%,-35.6%,-28.8%
C[N+](C)(C)CCCSc1nc2ccccc2[nH]1,9.6%,-7.15%,-52%,-30.9%,-24.4%,-15.5%
CC(=O)Nc1ccc(OC2=CCN(C)CC2)cc1,0.75%,-16.1%,8.85%,12.7%,11.1%,-64.8%
Cc1ccc(I)cc1,-59.4%,-32.6%,-33.9%,-7.5%,-2.9%,-19.1%
CCC(C(N)C(=O)O)C(F)(F)F (stereo unspecified),-19.4%,-32.1%,1.4%,4.25%,-22.1%,-6.55%
ClC[C@H]1C[C@@H]2C[C@@H]1[C@H]1O[C@@H]21,-7.4%,-21.6%,-11.2%,-5.35%,-9.6%,10.8%
CS(=O)(=O)OC1CCCSc2ccccc21 (stereo unspecified),8.8%,2%,-14.4%,-8.2%,16.7%,-25.4%
CCOC(=O)c1ccc(NCc2nc3c([nH]2)c(=O)n(C)c(=O)n3C)cc1,-0.95%,-1.45%,-1.35%,-54.1%,-14.2%,1.65%
N#CC(C(=O)/C(=N\NC(N)=O)C(C#N)c1ccc(Cl)cc1)c1ccc(Cl)cc1 (stereo unspecified),-33.6%,-7.25%,-22.1%,2.4%,-7.05%,-4.3%
COc1cc(NCCC2CCCCN2C)c2ncccc2c1 (stereo unspecified),-3.9%,-22.4%,8.55%,1.8%,13.6%,22.1%
O=C1C2C(C(=O)N1c1cccc3ccccc13)C1(Cl)C(Cl)=C(Cl)C2(Cl)C1(Cl)Cl (stereo unspecified),91% (active),93.7% (active),94.6% (active),91.5% (active),89.3% (active),94.5% (active)
CCN(CC)C(=O)Nc1cccc(O)c1,-6.55%,6.65%,-2.6%,-28.7%,-0.25%,5.65%
CCCCNC(=O)/N=C/c1c(O)c2ccccc2oc1=O,7.9%,-10.1%,-13.4%,-1.5%,-42.5%,-16.6%
CCCC(=O)Nc1ccc(N=Nc2ccccc2)cc1,8.15%,43.4%,58.3%,-15.9%,46.1%,57.5%
CC(C)(C)C1CCCC(=O)C1 (stereo unspecified),8.3%,-5.15%,3.5%,10.3%,6.85%,3.15%
CCCCCCc1ccccn1,4.6%,9.3%,9.6%,-1.6%,-1.4%,17.8%
CCOCCOCCOC(=O)c1ccccc1O,-6.75%,1.45%,-4.4%,-14.5%,11.2%,4.4%
Cc1ccc([N+](=O)[O-])cc1NC(=O)C(=O)Cc1occc(=O)c1O,-12.6%,-6%,0.65%,-3.45%,-8.85%,-6.95%
Cc1ccc(CNC(=O)C2CCCCC2C(=O)O)cc1 (stereo unspecified),6.65%,21.7%,6.95%,10.4%,27.9%,-16.1%
COc1ccccc1N=Nc1c(-c2ccccc2)nn(C(N)=S)c1-c1ccccc1,35%,-5.75%,19.4%,12.2%,-0.05%,6.6%
